Experimental data taken from article PMC5540273 (PLoS ONE, 2017).

What follows are compounds tested on BRSK1. Details: concentration: 1 μM, replicates: in singlicate; n = 1.
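Note: KINOMEscan kinase panel screen.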

Q: With `NS(=O)(=O)CCc1cccc(Nc2nccc(-c3c(-c4cccc(NC(=O)c5c(F)cccc5F)c4)nn4ccccc34)n2)c1` [GSK336735] as the compound, how does the “%Inh” value read?
A: Its value is 8%.

Q: How did the “%Inh” value turn out when `COc1ccc(CNC(=O)NC2CCN(c3ccnc(Nc4ccc(OC)cc4)n3)C2)cc1` (centres unmarked) [GSK1379727] was run?
A: Its value is 0%.

Q: Which “%Inh” value does the source give for `c1ccc(-c2cc(-c3c[nH]nc3-c3ccccn3)ccn2)cc1` [GW576604] here?
A: Its value is 0%.

Q: How did the “%Inh” value turn out when `Cn1cc(-c2ccc3c(c2)CCN3C(=O)Cc2ccccc2Cl)c2c(N)ncnc21` [GSK2608885] was run?
A: Its value is 0%.

Q: Which “%Inh” value does the source give for `Cc1nnc(-c2ccc3ncc(-c4ccc(S(C)=O)cc4)n3c2)o1` (centres unmarked) here?
A: Its value is 14%.

Q: `Cc1ccc(NC(=O)c2ccnc(N3CCN(C)CC3)c2)cc1-c1ccc(C(=O)NCC2CC2)cc1` [GW775604] was tested. Which “%Inh” value did it give?
A: Its value is 0%.

Q: Which “%Inh” value does the source give for `CN(C1=C(c2ccccc2)C(=O)NC1=O)c1ccccc1` [SB-334860] here?
A: Its value is 0%.

Q: Which “%Inh” value does the source give for `Cc1ccc(C(=O)NCC(N)=O)cc1-n1c(C)cc(OCc2ccc(F)cc2F)c(Br)c1=O` here?
A: The value was 11%.

Q: How did the “%Inh” value turn out when `NCC(NC(=O)c1cc(-c2cn[nH]c2)c(-c2ccnc3[nH]ccc23)s1)c1ccccc1.O=C(O)C(F)(F)F.O=C(O)C(F)(F)F` (centres unmarked) [GSK1325775] was run?
A: The value was 30%.

Q: Which “%Inh” value does the source give for `CNc1ncnc2[nH]ncc12` [SKF-18355] here?
A: Its value is 0%.

Q: With `CCCCCc1nc2c(N)ncnc2n1CCCCC` [SKF-97255] as the compound, how does the “%Inh” value read?
A: Its value is 0%.

Q: `C[C@@H](Oc1cc(-n2cnc3ccc(NC(=O)NC(C)(C)C)cc32)sc1C(N)=O)c1ccccc1Cl` [GSK346294] was tested. Which “%Inh” value did it give?
A: The value was 10%.

Q: How did the “%Inh” value turn out when `Cl.Oc1cccc(Nc2ccnc3cc(-c4ccncc4)ccc23)c1` [GW494601] was run?
A: The value was 14%.

Q: For `O=C1NC(=O)C(N2CCc3ccccc32)=C1c1cccc(Cl)c1` [SB-408010], which “%Inh” value is on record?
A: Its value is 0%.

Q: `Cc1cn2c(=O)cc(N3CCOCC3)nc2n1Cc1cccc(Cl)c1Cl` [GSK2334006] was tested. Which “%Inh” value did it give?
A: Its value is 14%.

Q: Which “%Inh” value does the source give for `N#Cc1c(N2CCOCC2)sc(-c2ccn[nH]2)c1-c1ccc(Cl)cc1` here?
A: Its value is 0%.

Q: For `CC(=O)Nc1ccc(COc2ccc(Nc3ccnc4cc(-c5ccccn5)ccc34)cc2)cc1.Cl` [GW440148], which “%Inh” value is on record?
A: Its value is 0%.

Q: For `O=c1cc(N2CCOCC2)nc2n(Cc3cccc(C(F)(F)F)c3)ccn12` [GSK2297543], which “%Inh” value is on record?
A: Its value is 0%.

Q: For `Fc1ccc(-c2nn3c(OCC(F)(F)F)cccc3c2-c2ccncc2)cc1` [GW514784], which “%Inh” value is on record?
A: The value was 0%.

Q: For `Cc1cccc(-c2nc(Nc3ccc4ncsc4c3)c3ccccc3n2)n1` [GW867588], which “%Inh” value is on record?
A: The value was 0%.

These compounds were tested on BRSK2. Details: concentration: 1 μM, replicates: in singlicate; n = 1.

Q: Which “%Inh” value does the source give for `Cc1c2ccc(N(C)c3ccnc(Nc4cccc(S(N)(=O)=O)c4)n3)cc2nn1Cc1ccccc1.Cl.Cl` [GW787226] here?
A: Its value is 0%.

Q: Which “%Inh” value does the source give for `Fc1ccc(-c2ncn(CCCN3CCOCC3)c2-c2cccnc2)cc1` [SB-211743] here?
A: Its value is 4%.

Q: For `COc1ccc(Nc2ncc(C#N)c(Nc3ccccc3C(N)=O)n2)cc1N1CCN(C)CC1.Cl` [GSK1558669], which “%Inh” value is on record?
A: Its value is 88%.

Q: `O=c1cc(N2CCOCC2)nc2n(Cc3cccc4ccccc34)ccn12` [GSK2333389] was tested. Which “%Inh” value did it give?
A: Its value is 0%.

Q: For `CCc1nc(-c2cccc(C)c2)c(-c2ccnc(NCc3ccccc3)c2)s1`, which “%Inh” value is on record?
A: Its value is 0%.

Q: How did the “%Inh” value turn out when `O=C(NCCNc1ccnc(Nc2ccc(F)cc2)n1)c1cc2ccccc2s1` [GSK1379874] was run?
A: The value was 0%.

Q: `O=C(NCCNc1ccnc(Nc2ccc(F)cc2)n1)Nc1ccccc1F` [GSK1379880] was tested. Which “%Inh” value did it give?
A: Its value is 0%.

Q: With `CN(C(=O)c1ccc(-c2cc(-c3c[nH]nc3-c3ccccn3)ccn2)cc1)C1CCOCC1` [GW810083] as the compound, how does the “%Inh” value read?
A: The value was 8%.

Q: With `O=C(Nc1n[nH]c2cc(-c3cccc(F)c3)ccc12)C1CC1` [SB-735464] as the compound, how does the “%Inh” value read?
A: The value was 33%.

Q: For `Cc1nnc(-c2ccc(C)c(-c3ccc(C(=O)Nc4ccc(NS(C)(=O)=O)cc4)cc3)c2)o1` [GW702865], which “%Inh” value is on record?
A: The value was 0%.

Q: `COc1ccc(S(=O)(=O)NC2CCN(c3cc(C)nc(Nc4cccc(C#N)c4)n3)CC2)cc1.O=C(O)C(F)(F)F` [GSK1653539] was tested. Which “%Inh” value did it give?
A: Its value is 0%.

Q: How did the “%Inh” value turn out when `O=C(NOCC1CC1)c1ccc(F)c(F)c1Nc1ccc(I)cc1Cl` was run?
A: The value was 0%.

Q: With `COc1cc2c(cc1OC[C@@H](O)CO)ncc1c3ccc(C#N)cc3[nH]c21` as the compound, how does the “%Inh” value read?
A: Its value is 0%.

Q: `NS(=O)(=O)CCc1cccc(Nc2nccc(-c3c(-c4cccc(NC(=O)c5c(F)cccc5F)c4)nn4ccccc34)n2)c1` [GSK336735] was tested. Which “%Inh” value did it give?
A: The value was 20%.

Q: For `COc1ccc(CNC(=O)NC2CCN(c3ccnc(Nc4ccc(OC)cc4)n3)C2)cc1` (centres unmarked) [GSK1379727], which “%Inh” value is on record?
A: The value was 0%.

Q: With `c1ccc(-c2cc(-c3c[nH]nc3-c3ccccn3)ccn2)cc1` [GW576604] as the compound, how does the “%Inh” value read?
A: The value was 0%.

Q: For `Cn1cc(-c2ccc3c(c2)CCN3C(=O)Cc2ccccc2Cl)c2c(N)ncnc21` [GSK2608885], which “%Inh” value is on record?
A: Its value is 6%.

Q: With `Cc1nnc(-c2ccc3ncc(-c4ccc(S(C)=O)cc4)n3c2)o1` (centres unmarked) as the compound, how does the “%Inh” value read?
A: Its value is 0%.

Q: How did the “%Inh” value turn out when `Cc1ccc(NC(=O)c2ccnc(N3CCN(C)CC3)c2)cc1-c1ccc(C(=O)NCC2CC2)cc1` [GW775604] was run?
A: Its value is 0%.

Q: How did the “%Inh” value turn out when `CN(C1=C(c2ccccc2)C(=O)NC1=O)c1ccccc1` [SB-334860] was run?
A: Its value is 0%.

Q: With `Cc1ccc(C(=O)NCC(N)=O)cc1-n1c(C)cc(OCc2ccc(F)cc2F)c(Br)c1=O` as the compound, how does the “%Inh” value read?
A: Its value is 39%.

Q: Which “%Inh” value does the source give for `NCC(NC(=O)c1cc(-c2cn[nH]c2)c(-c2ccnc3[nH]ccc23)s1)c1ccccc1.O=C(O)C(F)(F)F.O=C(O)C(F)(F)F` (centres unmarked) [GSK1325775] here?
A: Its value is 21%.

Q: Which “%Inh” value does the source give for `CNc1ncnc2[nH]ncc12` [SKF-18355] here?
A: Its value is 0%.

Q: How did the “%Inh” value turn out when `CCCCCc1nc2c(N)ncnc2n1CCCCC` [SKF-97255] was run?
A: The value was 22%.

Q: How did the “%Inh” value turn out when `C[C@@H](Oc1cc(-n2cnc3ccc(NC(=O)NC(C)(C)C)cc32)sc1C(N)=O)c1ccccc1Cl` [GSK346294] was run?
A: Its value is 15%.

Q: For `Cl.Oc1cccc(Nc2ccnc3cc(-c4ccncc4)ccc23)c1` [GW494601], which “%Inh” value is on record?
A: The value was 4%.

Q: `O=C1NC(=O)C(N2CCc3ccccc32)=C1c1cccc(Cl)c1` [SB-408010] was tested. Which “%Inh” value did it give?
A: Its value is 0%.

Q: `Cc1cn2c(=O)cc(N3CCOCC3)nc2n1Cc1cccc(Cl)c1Cl` [GSK2334006] was tested. Which “%Inh” value did it give?
A: The value was 0%.

Q: For `N#Cc1c(N2CCOCC2)sc(-c2ccn[nH]2)c1-c1ccc(Cl)cc1`, which “%Inh” value is on record?
A: The value was 18%.

Q: How did the “%Inh” value turn out when `CC(=O)Nc1ccc(COc2ccc(Nc3ccnc4cc(-c5ccccn5)ccc34)cc2)cc1.Cl` [GW440148] was run?
A: The value was 0%.

Q: For `O=c1cc(N2CCOCC2)nc2n(Cc3cccc(C(F)(F)F)c3)ccn12` [GSK2297543], which “%Inh” value is on record?
A: Its value is 7%.

Q: Which “%Inh” value does the source give for `Fc1ccc(-c2nn3c(OCC(F)(F)F)cccc3c2-c2ccncc2)cc1` [GW514784] here?
A: Its value is 0%.

Q: With `Cc1cccc(-c2nc(Nc3ccc4ncsc4c3)c3ccccc3n2)n1` [GW867588] as the compound, how does the “%Inh” value read?
A: Its value is 0%.
